# Article PMC11006913
# Where a chain is given by its changes, count along the chain named.
# Key:
# Test in all cases: PBM; 200 nM protein, PBS
# Conditions in all cases: dsDNA, one strand shown
# HOXA4 [1] = target: HOXA4 (Homo sapiens, UniProt Q00056 201-287, W262R)
# HOXC9 [2] = target: HOXC9 (Homo sapiens, UniProt P31274 178-260, K195R)
# HOXA4 [3] = target: HOXA4 (Homo sapiens, UniProt Q00056 201-287, R217L)
# HOXC9 [4] = target: HOXC9 (Homo sapiens, UniProt P31274 178-260)
# ALX3 [5] = target: ALX3 (Homo sapiens, UniProt O95076 139-225, N203Q)
# ALX3 (Homo sapiens, UniProt O95076 139-225, N203Q), sequence (O95076 139-225 N203Q): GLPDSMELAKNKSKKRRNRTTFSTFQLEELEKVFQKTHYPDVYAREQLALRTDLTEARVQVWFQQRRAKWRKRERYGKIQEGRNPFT
# HOXC9 [6] = target: HOXC9 (Homo sapiens, UniProt P31274 178-260, R193K)
# HOXC9 (Homo sapiens, UniProt P31274 178-260, R193K), sequence (P31274 178-260 R193K): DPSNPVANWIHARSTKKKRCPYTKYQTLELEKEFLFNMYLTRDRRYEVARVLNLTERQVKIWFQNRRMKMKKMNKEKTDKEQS
# HOXA4 [7] = target: HOXA4 (Homo sapiens, UniProt Q00056 201-287)
# HOXA4 (Homo sapiens, UniProt Q00056 201-287), sequence (Q00056 201-287): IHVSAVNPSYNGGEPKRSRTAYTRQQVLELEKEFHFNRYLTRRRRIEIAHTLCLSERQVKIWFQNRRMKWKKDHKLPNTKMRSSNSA
# ALX3 [8] = target: ALX3 (Homo sapiens, UniProt O95076 139-225)
# ALX3 (Homo sapiens, UniProt O95076 139-225), sequence (O95076 139-225): as the sequence (O95076 139-225 N203Q) above, with Q65N counted along it
# ALX3 [9] = target: ALX3 (Homo sapiens, UniProt O95076 139-225, L168Q)
# ALX3 (Homo sapiens, UniProt O95076 139-225, L168Q), sequence (O95076 139-225 L168Q): as the sequence (O95076 139-225 N203Q) above, with L30Q, Q65N counted along it
# HOXC9 [10] = target: HOXC9 (Homo sapiens, UniProt P31274 178-260, R222W)
# HOXC9 (Homo sapiens, UniProt P31274 178-260, R222W), sequence (P31274 178-260 R222W): as the sequence (P31274 178-260 R193K) above, with K16R, R45W counted along it
# ALX3 [11] = target: ALX3 (Homo sapiens, UniProt O95076 139-225, L168V)
# ALX3 (Homo sapiens, UniProt O95076 139-225, L168V), sequence (O95076 139-225 L168V): as the sequence (O95076 139-225 N203Q) above, with L30V, Q65N counted along it
# HOXA4 [12] = target: HOXA4 (Homo sapiens, UniProt Q00056 201-287, W262F)
# HOXA4 (Homo sapiens, UniProt Q00056 201-287, W262F), sequence (Q00056 201-287 W262F): as the sequence (Q00056 201-287) above, with W62F counted along it
# ALX3 [13] = target: ALX3 (Homo sapiens, UniProt O95076 139-225, N203S)
# ALX3 (Homo sapiens, UniProt O95076 139-225, N203S), sequence (O95076 139-225 N203S): as the sequence (O95076 139-225 N203Q) above, with Q65S counted along it
# PRRX1 [14] = target: PRRX1 (Homo sapiens, UniProt P54821 80-166, F113S)
# PRRX1 (Homo sapiens, UniProt P54821 80-166, F113S), sequence (P54821 80-166 F113S): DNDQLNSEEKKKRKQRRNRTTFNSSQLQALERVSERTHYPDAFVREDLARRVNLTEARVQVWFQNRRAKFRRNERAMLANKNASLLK
# PRRX1 [15] = target: PRRX1 (Homo sapiens, UniProt P54821 80-166)
# PRRX1 (Homo sapiens, UniProt P54821 80-166), sequence (P54821 80-166): as the sequence (P54821 80-166 F113S) above, with S34F counted along it
# PAX4 [16] = target: T1, PAX4 (Homo sapiens, UniProt O43316 9-242, R200K)
# T1 sequence: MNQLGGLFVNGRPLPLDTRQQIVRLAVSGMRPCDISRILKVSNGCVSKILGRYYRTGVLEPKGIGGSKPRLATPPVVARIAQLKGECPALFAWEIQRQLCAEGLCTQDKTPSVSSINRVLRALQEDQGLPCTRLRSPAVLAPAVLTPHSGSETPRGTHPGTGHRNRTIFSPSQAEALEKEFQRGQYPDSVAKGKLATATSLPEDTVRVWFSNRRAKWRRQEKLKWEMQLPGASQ
# PAX4 [17] = target: T2, PAX4 (Homo sapiens, UniProt O43316 9-242)
# T2 sequence: T1 sequence with K192R
# MSX2 [18] = target: MSX2 (Homo sapiens, UniProt P35548 130-214, R199I)
# MSX2 (Homo sapiens, UniProt P35548 130-214, R199I), sequence (P35548 130-214 R199I): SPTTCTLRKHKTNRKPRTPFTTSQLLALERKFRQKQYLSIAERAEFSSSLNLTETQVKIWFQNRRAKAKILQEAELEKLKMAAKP
# PAX4 [19] = target: T3, PAX4 (Homo sapiens, UniProt O43316 9-242, R200Q)
# T3 sequence: T1 sequence with K192Q
# PAX4 [20] = target: T4, PAX4 (Homo sapiens, UniProt O43316 9-242, F177V)
# T4 sequence: T1 sequence with F169V, K192R
# MSX2 [21] = target: MSX2 (Homo sapiens, UniProt P35548 130-214)
# MSX2 (Homo sapiens, UniProt P35548 130-214), sequence (P35548 130-214): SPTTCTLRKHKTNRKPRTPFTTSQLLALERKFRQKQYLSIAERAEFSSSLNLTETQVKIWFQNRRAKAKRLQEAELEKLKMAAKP
# PAX4 [22] = target: T5, PAX4 (Homo sapiens, UniProt O43316 9-242, F177Y)
# T5 sequence: T1 sequence with F169Y, K192R
# MSX2 [23] = target: MSX2 (Homo sapiens, UniProt P35548 130-214, F161Y)
# MSX2 (Homo sapiens, UniProt P35548 130-214, F161Y), sequence (P35548 130-214 F161Y): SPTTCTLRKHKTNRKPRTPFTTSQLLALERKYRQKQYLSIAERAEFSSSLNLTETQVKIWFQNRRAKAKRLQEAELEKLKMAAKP
# PAX4 [24] = target: T6, PAX4 (Homo sapiens, UniProt O43316 9-242, R227W)
# T6 sequence: T1 sequence with K192R, R219W
# VAX1 [25] = target: VAX1 (Homo sapiens, UniProt Q5SQQ9 86-172)
# VAX1 (Homo sapiens, UniProt Q5SQQ9 86-172), sequence (Q5SQQ9 86-172): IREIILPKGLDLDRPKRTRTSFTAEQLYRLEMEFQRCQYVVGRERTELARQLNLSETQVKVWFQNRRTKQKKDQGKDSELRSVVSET
# VAX1 [26] = target: VAX1 (Homo sapiens, UniProt Q5SQQ9 86-172, T142I)
# VAX1 (Homo sapiens, UniProt Q5SQQ9 86-172, T142I), sequence (Q5SQQ9 86-172 T142I): as the sequence (Q5SQQ9 86-172) above, with T57I counted along it
# VAX1 [27] = target: VAX1 (Homo sapiens, UniProt Q5SQQ9 86-172, K157R)
# VAX1 (Homo sapiens, UniProt Q5SQQ9 86-172, K157R), sequence (Q5SQQ9 86-172 K157R): as the sequence (Q5SQQ9 86-172) above, with K72R counted along it
# ALX1 [28] = target: ALX1 (Homo sapiens, UniProt Q15699 118-204, L144V)
# ALX1 (Homo sapiens, UniProt Q15699 118-204, L144V), sequence (Q15699 118-204 L144V): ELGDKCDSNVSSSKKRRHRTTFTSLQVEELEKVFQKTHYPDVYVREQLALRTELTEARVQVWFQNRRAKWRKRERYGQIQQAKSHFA
# ALX1 [29] = target: ALX1 (Homo sapiens, UniProt Q15699 118-204, L144R)
# ALX1 (Homo sapiens, UniProt Q15699 118-204, L144R), sequence (Q15699 118-204 L144R): as the sequence (Q15699 118-204 L144V) above, with V27R counted along it
# ALX1 [30] = target: ALX1 (Homo sapiens, UniProt Q15699 118-204)
# ALX1 (Homo sapiens, UniProt Q15699 118-204), sequence (Q15699 118-204): as the sequence (Q15699 118-204 L144V) above, with V27L counted along it
# HOXA4 (Homo sapiens, UniProt Q00056 201-287, W262R), sequence (Q00056 201-287 W262R): as the sequence (Q00056 201-287) above, with W62R counted along it
# HOXA4 (Homo sapiens, UniProt Q00056 201-287, R217L), sequence (Q00056 201-287 R217L): as the sequence (Q00056 201-287) above, with R17L counted along it
# HOXC9 (Homo sapiens, UniProt P31274 178-260), sequence (P31274 178-260): as the sequence (P31274 178-260 R193K) above, with K16R counted along it
# HOXC9 (Homo sapiens, UniProt P31274 178-260, K195R), sequence (P31274 178-260 K195R): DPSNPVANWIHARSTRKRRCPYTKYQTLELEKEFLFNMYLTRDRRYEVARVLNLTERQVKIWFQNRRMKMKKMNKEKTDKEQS
sequence,measurement,setting,value
AGCCACGG,binding signal,HOXA4 [1],"9.87 upbm affinity estimate (log intensity, higher = more binding, comparable within an allelic series)"
same,binding signal,HOXC9 [2],"9.64 upbm affinity estimate (log intensity, higher = more binding, comparable within an allelic series)"
same,binding signal,HOXA4 [3],"9.72 upbm affinity estimate (log intensity, higher = more binding, comparable within an allelic series)"
same,binding signal,HOXC9 [4],"9.71 upbm affinity estimate (log intensity, higher = more binding, comparable within an allelic series)"
same,binding signal,ALX3 [5],"7.72 upbm affinity estimate (log intensity, higher = more binding, comparable within an allelic series)"
same,binding signal,HOXC9 [6],"9.61 upbm affinity estimate (log intensity, higher = more binding, comparable within an allelic series)"
same,binding signal,HOXA4 [7],"9.87 upbm affinity estimate (log intensity, higher = more binding, comparable within an allelic series)"
same,binding signal,ALX3 [8],"7.83 upbm affinity estimate (log intensity, higher = more binding, comparable within an allelic series)"
same,binding signal,ALX3 [9],"7.8 upbm affinity estimate (log intensity, higher = more binding, comparable within an allelic series)"
same,binding signal,HOXC9 [10],"9.71 upbm affinity estimate (log intensity, higher = more binding, comparable within an allelic series)"
same,binding signal,ALX3 [11],"7.72 upbm affinity estimate (log intensity, higher = more binding, comparable within an allelic series)"
same,binding signal,HOXA4 [12],"9.91 upbm affinity estimate (log intensity, higher = more binding, comparable within an allelic series)"
same,binding signal,ALX3 [13],"7.74 upbm affinity estimate (log intensity, higher = more binding, comparable within an allelic series)"
GGGGGAAC,binding signal,HOXA4 [1],"9.66 upbm affinity estimate (log intensity, higher = more binding, comparable within an allelic series)"
same,binding signal,PRRX1 [14],"9.45 upbm affinity estimate (log intensity, higher = more binding, comparable within an allelic series)"
same,binding signal,HOXA4 [3],"9.7 upbm affinity estimate (log intensity, higher = more binding, comparable within an allelic series)"
same,binding signal,HOXA4 [7],"9.72 upbm affinity estimate (log intensity, higher = more binding, comparable within an allelic series)"
same,binding signal,HOXA4 [12],"9.64 upbm affinity estimate (log intensity, higher = more binding, comparable within an allelic series)"
same,binding signal,PRRX1 [15],"9.62 upbm affinity estimate (log intensity, higher = more binding, comparable within an allelic series)"
TAATTTGA,binding signal,HOXA4 [1],"10.4 upbm affinity estimate (log intensity, higher = more binding, comparable within an allelic series)"
same,binding signal,PAX4 [16],"11.7 upbm affinity estimate (log intensity, higher = more binding, comparable within an allelic series)"
same,binding signal,PRRX1 [14],"10.7 upbm affinity estimate (log intensity, higher = more binding, comparable within an allelic series)"
same,binding signal,PAX4 [17],"12.2 upbm affinity estimate (log intensity, higher = more binding, comparable within an allelic series)"
same,binding signal,HOXA4 [3],"11.4 upbm affinity estimate (log intensity, higher = more binding, comparable within an allelic series)"
same,binding signal,MSX2 [18],"12.2 upbm affinity estimate (log intensity, higher = more binding, comparable within an allelic series)"
same,binding signal,PAX4 [19],"11.9 upbm affinity estimate (log intensity, higher = more binding, comparable within an allelic series)"
same,binding signal,PAX4 [20],"10.5 upbm affinity estimate (log intensity, higher = more binding, comparable within an allelic series)"
same,binding signal,HOXA4 [7],"12.8 upbm affinity estimate (log intensity, higher = more binding, comparable within an allelic series)"
same,binding signal,MSX2 [21],"13.4 upbm affinity estimate (log intensity, higher = more binding, comparable within an allelic series)"
same,binding signal,PAX4 [22],"10.9 upbm affinity estimate (log intensity, higher = more binding, comparable within an allelic series)"
same,binding signal,MSX2 [23],"13 upbm affinity estimate (log intensity, higher = more binding, comparable within an allelic series)"
same,binding signal,PAX4 [24],"10.9 upbm affinity estimate (log intensity, higher = more binding, comparable within an allelic series)"
same,binding signal,HOXA4 [12],"10.8 upbm affinity estimate (log intensity, higher = more binding, comparable within an allelic series)"
same,binding signal,PRRX1 [15],"13.2 upbm affinity estimate (log intensity, higher = more binding, comparable within an allelic series)"
GACTCACC,binding signal,HOXA4 [1],"9.89 upbm affinity estimate (log intensity, higher = more binding, comparable within an allelic series)"
same,binding signal,HOXA4 [3],"9.87 upbm affinity estimate (log intensity, higher = more binding, comparable within an allelic series)"
same,binding signal,HOXA4 [7],"9.79 upbm affinity estimate (log intensity, higher = more binding, comparable within an allelic series)"
same,binding signal,VAX1 [25],"6.98 upbm affinity estimate (log intensity, higher = more binding, comparable within an allelic series)"
same,binding signal,VAX1 [26],"7.2 upbm affinity estimate (log intensity, higher = more binding, comparable within an allelic series)"
same,binding signal,HOXA4 [12],"9.8 upbm affinity estimate (log intensity, higher = more binding, comparable within an allelic series)"
same,binding signal,VAX1 [27],"7.1 upbm affinity estimate (log intensity, higher = more binding, comparable within an allelic series)"
CACGGTGC,binding signal,HOXA4 [1],"9.98 upbm affinity estimate (log intensity, higher = more binding, comparable within an allelic series)"
same,binding signal,HOXA4 [3],"9.8 upbm affinity estimate (log intensity, higher = more binding, comparable within an allelic series)"
same,binding signal,HOXA4 [7],"9.75 upbm affinity estimate (log intensity, higher = more binding, comparable within an allelic series)"
same,binding signal,HOXA4 [12],"9.86 upbm affinity estimate (log intensity, higher = more binding, comparable within an allelic series)"
GACTCCGC,binding signal,HOXA4 [1],"9.83 upbm affinity estimate (log intensity, higher = more binding, comparable within an allelic series)"
same,binding signal,HOXA4 [3],"9.81 upbm affinity estimate (log intensity, higher = more binding, comparable within an allelic series)"
same,binding signal,ALX1 [28],"6.29 upbm affinity estimate (log intensity, higher = more binding, comparable within an allelic series)"
same,binding signal,ALX1 [29],"6.35 upbm affinity estimate (log intensity, higher = more binding, comparable within an allelic series)"
same,binding signal,HOXA4 [7],"9.59 upbm affinity estimate (log intensity, higher = more binding, comparable within an allelic series)"
same,binding signal,ALX1 [30],"6.25 upbm affinity estimate (log intensity, higher = more binding, comparable within an allelic series)"
same,binding signal,HOXA4 [12],"9.87 upbm affinity estimate (log intensity, higher = more binding, comparable within an allelic series)"
